The supplement of paper PMC3334620
Over roughly 33,000 sequences, “E-score (-0.5 to 0.5)” has its median near -0.01; the highest 2% begin near 0.26. The full list was thinned out, with the highest values kept by preference.

Each sequence was assayed against Ste12 (UniProt P13574) (assay: PBM E-score (8-mer binding enrichment) (E-score (-0.5 to 0.5)); higher = stronger / more preferred TF binding). Settings: protein concentration: 200 nM; construct: GST-DNA-binding domain.
Procedure, shortened: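 Using PURExpress in vitro transcription/translation, GST-tagged yeast transcription factors were made in full-length or DNA-binding-domain form. These were applied at about 100-200 nM to double-stranded universal all-10-mer Agilent arrays, and bound protein was detected with fluorescent anti-GST. Scans were normalised with masliner before the Universal PBM Analysis Suite assigned E-scores to ungapped eight-base words pooled with their reverse complements.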

Chain of UniProt P13574 (P13574 whole entry, the tested form may be a part): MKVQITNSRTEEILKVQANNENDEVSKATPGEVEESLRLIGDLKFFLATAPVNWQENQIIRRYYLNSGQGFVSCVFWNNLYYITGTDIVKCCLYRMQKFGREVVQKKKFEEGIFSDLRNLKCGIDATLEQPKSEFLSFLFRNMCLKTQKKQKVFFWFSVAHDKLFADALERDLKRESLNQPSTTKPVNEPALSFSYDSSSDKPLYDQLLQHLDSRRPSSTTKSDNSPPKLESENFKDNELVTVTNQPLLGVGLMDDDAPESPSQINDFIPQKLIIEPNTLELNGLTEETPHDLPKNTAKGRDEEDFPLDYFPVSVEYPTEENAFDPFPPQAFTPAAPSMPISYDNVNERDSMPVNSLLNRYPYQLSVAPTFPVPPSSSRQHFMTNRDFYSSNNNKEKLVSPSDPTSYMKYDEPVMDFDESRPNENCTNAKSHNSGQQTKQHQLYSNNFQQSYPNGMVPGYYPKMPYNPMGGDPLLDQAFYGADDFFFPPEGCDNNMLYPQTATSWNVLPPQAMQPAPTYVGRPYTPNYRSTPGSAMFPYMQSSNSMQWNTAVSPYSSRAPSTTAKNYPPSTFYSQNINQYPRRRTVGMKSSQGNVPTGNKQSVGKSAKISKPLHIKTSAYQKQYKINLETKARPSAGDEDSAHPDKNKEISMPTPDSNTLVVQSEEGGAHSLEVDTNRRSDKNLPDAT

Sequence	PBM E-score
CCGCAGCG	-0.033
GTTTCAGA	0.484
CGAAAAGA	0.242
AGACTGGA	-0.0847
CGCAAACA	0.053
ACGTTTAG	-0.156
AGAAGCAA	0.153
GTTTTTCA	0.217
AACTTTTA	0.228
GAATCGAA	0.296
ATGCCGTA	-0.0947
AAAATCTC	0.119
CAAATCGA	0.0344
CAGTAGGG	-0.176
GTTTCAAA	0.47
CAATCCGG	0.273
GCCCGCCA	-0.0776
ACTAGCTA	-0.0308
AAGAGCTT	-0.0673
GCCTGTTA	0.00489
AAAGCGCC	-0.0182
AGCACAAT	-0.16

Sequence	PBM E-score
CGATCTCC	-0.108
ACCCACCA	0.0136
GAATTGAA	0.278
AGTTTTAG	0.12
CACCTTCC	0.0254
CTGATCAC	-0.0885
AACTGAAG	0.158
CGTTAGGC	-0.0275
GTGTGTCA	0.321
CATTCATA	0.296
CGTCACCC	0.0725
AGTGATGC	-0.099
GCATGAAA	0.318
CTGTTTAA	0.22
GGTTTCAA	0.416
ATTTTAAC	0.19
GGAAACGA	0.275
GGTGGGTA	0.0601
ATAAAAAA	0.248
CCCGTCTA	-0.125
TTTATAAA	0.271
TTACCCAA	0.0694

Sequence	PBM E-score
ACGCTTGG	-0.293
AATCGACA	0.248
CACTGCAC	-0.14
AGCGCTAG	-0.0146
ATTTCACG	0.122
AGTGCGCC	-0.156
GAAATAAA	0.282
GTTTGAGA	0.311
ACATTAAA	0.196
GCGCCGGA	-0.0097
AAGTGCAA	-0.0141
CCTAGAGC	-0.189
AGACCGTA	-0.0932
ATCGCACA	0.0146
ACACAAAT	0.108
TAACCCAA	0.182
TCCACAAA	0.14
ATAAATTG	0.321
ACTAATAG	0.0525
ACAACATC	-0.0874
CGAGGTAG	-0.219
